The results in this text go back to PubChem BioAssay AID371 (SRMLSC, 2006).

Molecules are shown by their SMILES. Among all 3,300 compounds or so, about 280 (8.5%) were called active. This is one part of a sample in which actives are shown more often than they occur. Unmarked numbers belong to inactive results.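 How the source made its calls: active means mean growth inhibition over the two runs of 50% or more; inactive means mean growth inhibition under 50%.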

This assay can be described thus: A549 NSCLC cell proliferation inhibitors – ATP luminescence, human non-small cell lung line, primary screen (AID 371).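 Further: compound exposure lasted 72 h before the ATP read; 0% = untreated cell signal and 100% = no luminescence left.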 To be noted: at 10 µM, active compounds read high.
Turning to `CN1Cc2c(N3CCOCC3)nc(SCc3ccccc3)c(C#N)c2CC1(C)C`, the growth inhibition was 45.5%.

For the molecule `CN(CCNC(=O)c1ccc(/C=N/O)nc1)Cc1ccccc1`, the growth inhibition is -0.01%.

In the case of `Cc1ccc(S(=O)(=O)/C(C#N)=C/c2c(N3CCN(C)CC3)nc3c(C)cccn3c2=O)cc1`, the growth inhibition was -1.01%.

Take `c1ccc(CN2CCN(c3nc(-c4ccccn4)nc4ccccc34)CC2)cc1`: the growth inhibition is 60% (active).

Take `CC(=O)N1CCN(c2nc(CC(C)C)c3c(c2C#N)CCC3)CC1`: the growth inhibition was 22.1%.

Regarding `Clc1ccc(COc2ccccn2)c(Cl)c1`, the growth inhibition is 1.66%.

For the molecule `CCn1cc(C(=O)NCc2ccco2)c(=O)c2cc(F)c(N3CCN(C(=O)c4ccco4)CC3)cc21`, the growth inhibition is 59.3% (active).

As to `CCOC(=O)C1=C(C)NC(=O)NC1c1ccc2c(c1)OCO2` (stereo not drawn), the growth inhibition was 5.16%.

Take `CC1(C)Cc2c(c(-c3ccccc3)nc(N3CCCC3)c2C(N)=O)CO1`: the growth inhibition is 7.2%.

As for `CCc1nc(NC2CCCCC2)c(C#N)c2c1COC(C)(C)C2`, the growth inhibition was 46.1%.

As for `N#CC1=C(SCC(=O)c2ccccc2)NC2=C(C(=O)CCC2)C1c1ccco1` (stereo not drawn), the growth inhibition was 69% (active).

With `COc1ccc2c(c1OC)C(=O)N1c3ccccc3C(=O)N(c3ccccc3)C21` (stereo not drawn), the growth inhibition was 36.5%.

Turning to `Cc1ccc(Cn2ncc3c(N4CCN(Cc5ccc(Cl)cc5)CC4)ncnc32)cc1`, the growth inhibition was 53.7% (active).

As to `CCOC(=O)c1[nH]c2ccccc2c1N=CN(CC)CC`, the growth inhibition was 1.27%.

Take `Cn1c(=O)c2c(nc(NCCCO)n2Cc2cccc(C(F)(F)F)c2)n(C)c1=O`: the growth inhibition is 29.2%.

As to `Cn1c(=O)n(Cc2ccccc2)c(=O)c2c1nc(NCC1CCCO1)n2Cc1ccccc1` (stereo not drawn), the growth inhibition was 45.3%.

Consider `O=C1OC(Nc2ccc(Br)cc2F)c2ccccc21` (stereo not drawn), for which the growth inhibition is 3.02%.

`Cc1ccc(C(=O)CSC2=C(C#N)C(c3ccco3)C3=C(CCCC3=O)N2)cc1` (stereo not drawn): the growth inhibition was 76.4% (active).

Regarding `CCOC(=O)c1c(C)n(C)c2ccc(OC)c(NC(=O)CN3CCCCC3)c12`, the growth inhibition was 6.99%.

Take `CN(C)CCN(Cc1ccccc1)c1ccccn1`: the growth inhibition was 0.66%.

Consider `COc1cccc(/C=C2/CN(C)CC3=C2OC(N)=C(C#N)C3c2cccc(OC)c2)c1` (stereo not drawn), for which the growth inhibition was 67.5% (active).

As for `COc1cccc(NC(=O)CC2SC(=Nc3ccccc3)NC2=O)c1` (stereo not drawn), the growth inhibition was 19.4%.

As to `COc1ccc(C2C=C(c3ccc(C)cc3)Nc3ncnn32)cc1` (stereo not drawn), the growth inhibition is 30.1%.

Take `CCCCCCn1c(C(C)O)nc2ccccc21` (stereo not drawn): the growth inhibition was 15.7%.

In the case of `CCCOc1cccc(C2C(C(=O)c3ccc(C)o3)=C(O)C(=O)N2CCCN(C)C)c1` (stereo not drawn), the growth inhibition is 2.48%.

Consider `Cc1csc2nc(CSc3nc4ccccc4o3)cn12`, for which the growth inhibition was 29.3%.

Take `COc1ccc(Oc2nc3c(c(=O)n(C)c(=O)n3C)n2Cc2cccc(OC)c2)cc1`: the growth inhibition was 27.7%.

`O=C(c1ccc(F)cc1)N1CCC(N2CCCCCC2)CC1`: the growth inhibition was 0.08%.

On to `CN1CCN(CCCCOc2ccc(F)cc2)CC1`, for which the growth inhibition was 3.19%.

`Cc1ccnc(N2CCN(c3c4c(c(C#N)c5nc6ccccc6n35)CCC4)CC2)c1`: the growth inhibition is 7.43%.

Take `CCOc1ccc(S(=O)(=O)N(C)CCO)cc1-c1nc2c(C(C)(C)C)nn(C)c2c(=O)[nH]1`: the growth inhibition is 22%.

For the molecule `CCN(CC)c1ccc(C2Nc3cccc4cccc(c34)N2)c(O)c1`, the growth inhibition was 77.5% (active).

Turning to `CC(C)OC(=O)[C@H]1[C@H](c2ccc(Cl)cc2)[C@@](C#N)(C(N)=O)[C@@H]2C=CC(C(N)=O)=CN21`, the growth inhibition was 6.9%.

For `CCSc1nnc(N(CCC#N)CCC#N)s1`, the growth inhibition was 4.31%.

Take `CN(C)C(CN1C(=O)C2CC=CCC2C1=O)c1cn(C)c2ccccc12` (stereo not drawn): the growth inhibition is -4.21%.

Turning to `C=CCOc1nc2c(c(=O)n(Cc3ccc(Cl)c(Cl)c3)c(=O)n2C)n1C`, the growth inhibition was 35.1%.

Consider `Cc1ccc(N2C(=O)C3ON(c4ccccc4)C(c4ccncc4)C3C2=O)cc1` (stereo not drawn), for which the growth inhibition was 7.22%.

For `CC(=O)Oc1ccccc1C1OC(=O)c2ccccc2N1C(C)=O` (stereo not drawn), the growth inhibition is 4.51%.

Take `N#Cc1c(-c2ccccc2Cl)cc(C2CC2)nc1N`: the growth inhibition is 11.8%.

In the case of `N#CCSc1nc2c(c(=O)n1Cc1ccco1)C1(CCCC1)Cc1ccccc1-2`, the growth inhibition is 30.2%.

In the case of `Cc1noc(NS(=O)(=O)c2ccc(NC(=O)COc3ccccc3)cc2)c1C`, the growth inhibition was -8.3%.

As to `O=C(Nc1ccc2c(c1)OCO2)c1cncc(Br)c1`, the growth inhibition is 4.86%.

In the case of `Cn1ncc2c(Nc3ccccc3Br)ncnc21`, the growth inhibition is 4.98%.

On to `CCCCOC(=O)C(C)c1c(C)[nH]c(=S)[nH]c1=O` (stereo not drawn), for which the growth inhibition is 5.11%.

On to `CCN1CCc2c(C#N)c(N3CCCCC3)nc(NCc3ccccc3)c2C1`, for which the growth inhibition is 88.8% (active).

Take `c1ccc(-c2nnc3n2N=C(c2ccc4c(c2)OCO4)CS3)nc1`: the growth inhibition was 13.4%.

Regarding `c1ccc(-c2nn3c(C4CCCCC4)nnc3s2)cc1`, the growth inhibition was 5.6%.

Consider `CN1CCN(CCCN2c3ccccc3Sc3ccc(Cl)cc32)CC1`, for which the growth inhibition was 0.16%.

As for `CC(=O)/C(C#N)=C1\NC(=O)C(Cc2ccccc2Cl)S1` (stereo not drawn), the growth inhibition is 61.9% (active).

As to `CC[C@H](C)C(=O)O[C@H]1C[C@@H](C)C=C2C=C[C@H](C)[C@H](CC[C@@H]3C[C@@H](O)CC(=O)O3)[C@H]21`, the growth inhibition was 64.9% (active).

For `c1csc(-c2nn3c(C4CCCCC4)nnc3s2)c1`, the growth inhibition is 7.39%.

In the case of `Clc1ccc(-c2nn3c(-c4cccc(Cl)c4)nnc3s2)cc1`, the growth inhibition was 22.7%.

With `CCN(CC)CCNc1ncnc2c1[nH]c1ccc(OC)cc12`, the growth inhibition was 42.2%.

`CC(C)OC(=O)c1c2nc3ccccc3nc2n2c1[nH]c(=O)c1ccccc12`: the growth inhibition is 60.3% (active).

Consider `CC(C)(C)c1cccc(/C=N/O)c1O`, for which the growth inhibition was 84.1% (active).

With `Cn1c(NCc2ccco2)nc2c1c(=O)n(Cc1ccc(Cl)c(Cl)c1)c(=O)n2C`, the growth inhibition was 70% (active).

`CCOC(=O)CSC1=C(C#N)C(=O)NC2(CCCCC2)S1`: the growth inhibition was -4.21%.

As for `COn1c(=S)[nH]c2ccccc2c1=O`, the growth inhibition is 3.49%.
